Reference: PubChem BioAssay AID1159580 (chemical genetic matrix, 2015)
Out of some 5,500 compounds screened, about 2,000 (36%) were called active. Inconclusive results (about 18%) are left out. No stated cut-off is given here; in the data, active means normalized growth mostly below about 0.91 (no sharp cut-off); inconclusive means no clear call, values can overlap the other calls; inactive means mostly above about 0.92. This is one part of the list.

Test: chemical genetic growth profiling, strain panel (AID 1159580);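 further: tested at 20 µM; growth read once vehicle control cultures reached saturation at 30 °C; 1 = growth at the plate median or of vehicle wells; lower values mean less growth of the strain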
Settings: growth OD

Measured: normalized growth

OC1=Cc2c(O)cc(O)cc2OC1(O)c1ccc(O)c(O)c1 (stereo not drawn)
inactive: S. cerevisiae deletion strains, locus YBR021W, strain FUR4, hits give low values 1.06 | S. cerevisiae deletion strains, locus YBR229C, strain ROT2, hits give low values 1 | S. cerevisiae deletion strains, locus YCL029C, strain bik1, hits give low values 0.997 | S. cerevisiae deletion strains, locus YDL035C, strain GPR1, hits give low values 1.02 | S. cerevisiae deletion strains, locus YDL074C, strain BRE1, hits give low values 0.962 | S. cerevisiae deletion strains, locus YDL101C, strain DUN1, hits give low values 0.99 | S. cerevisiae deletion strains, locus YDL134C, strain PPH21, hits give low values 0.975 | S. cerevisiae deletion strains, locus YDL185W, strain tfp1, hits give low values 0.96 | S. cerevisiae deletion strains, locus YDL192W, strain arf1, hits give low values 1 | S. cerevisiae deletion strains, locus YDR101C, strain arx1, hits give low values 1.03 | S. cerevisiae deletion strains, locus YDR162C, strain NBP2, hits give low values 0.956 | S. cerevisiae deletion strains, locus YDR318W, strain mcm21, hits give low values 1 | S. cerevisiae deletion strains, locus YDR388W, hits give low values 0.994 | S. cerevisiae deletion strains, locus YDR502C, strain sam2, hits give low values 1.01 | S. cerevisiae deletion strains, locus YER110C, hits give low values 0.993 | S. cerevisiae deletion strains, locus YER155C, strain BEM2, hits give low values 1.02 | S. cerevisiae deletion strains, locus YER167W, strain BCK2, hits give low values 1.01 | S. cerevisiae deletion strains, locus YGL078C, strain dbp3, hits give low values 0.972 | S. cerevisiae deletion strains, locus YGL086W, strain mad1, hits give low values 0.997 | S. cerevisiae deletion strains, locus YGL248W, strain PDE1, hits give low values 0.979 | S. cerevisiae deletion strains, locus YGR078C, strain PAC10, hits give low values 0.962 | S. cerevisiae deletion strains, locus YGR135W, strain pre9, hits give low values 0.972 | S. cerevisiae deletion strains, locus YGR252W, strain gcn5, hits give low values 1.1 | S. cerevisiae deletion strains, locus YHR030C, strain SLT2, hits give low values 0.984 | S. cerevisiae deletion strains, locus YHR079C, strain IRE1 (second series), hits give low values 0.995 | S. cerevisiae deletion strains, locus YHR094C, strain hxt1, hits give low values 0.995 | S. cerevisiae deletion strains, locus YHR129C, strain ARP1, hits give low values 0.985 | S. cerevisiae deletion strains, locus YHR200W, strain rpn10, hits give low values 0.997 | S. cerevisiae deletion strains, locus YIL066C, strain RNR3, hits give low values 0.991 | S. cerevisiae deletion strains, locus YIL073C, strain SPO22, hits give low values 0.972 | S. cerevisiae deletion strains, locus YIL125W, strain kgd1, hits give low values 0.989 | S. cerevisiae deletion strains, locus YIR030C, strain dcg1, hits give low values 0.989 | S. cerevisiae deletion strains, locus YJL095W, strain BCK1, hits give low values 0.965 | S. cerevisiae deletion strains, locus YJL134W, strain LCB3, hits give low values 0.997 | S. cerevisiae deletion strains, locus YJL168C, strain set2, hits give low values 0.991 | S. cerevisiae deletion strains, locus YJL187C, strain SWE1 (second series), hits give low values 0.966 | S. cerevisiae deletion strains, locus YKL009W, strain mrt4, hits give low values 0.997 | S. cerevisiae deletion strains, locus YKL068W, hits give low values 0.981 | S. cerevisiae deletion strains, locus YKL085W, strain MDH1 (second series), hits give low values 0.986 | S. cerevisiae deletion strains, locus YKL085W, strain MDH1, hits give low values 0.986 | S. cerevisiae deletion strains, locus YKL190W, strain CNB1, hits give low values 0.992 | S. cerevisiae deletion strains, locus YKR001C, strain vps1, hits give low values 1 | S. cerevisiae deletion strains, locus YLR039C, strain RIC1, hits give low values 1 | S. cerevisiae deletion strains, locus YLR058C, strain SHM2, hits give low values 0.984 | S. cerevisiae deletion strains, locus YLR102C, strain apc9, hits give low values 0.993 | S. cerevisiae deletion strains, locus YLR268W, strain sec22, hits give low values 1.02 | S. cerevisiae deletion strains, locus YLR342W, strain FKS1 (second series), hits give low values 0.935 | S. cerevisiae deletion strains, locus YLR371W, strain rom2, hits give low values 0.975 | S. cerevisiae deletion strains, locus YLR418C, strain cdc73, hits give low values 1.02 | S. cerevisiae deletion strains, locus YML016C, strain PPZ1, hits give low values 0.972 | S. cerevisiae deletion strains, locus YML032C, strain rad52, hits give low values 1.02 | S. cerevisiae deletion strains, locus YML124C, strain tub3, hits give low values 1 | S. cerevisiae deletion strains, locus YMR078C, strain ctf18, hits give low values 0.99 | S. cerevisiae deletion strains, locus YMR223W, strain ubp8, hits give low values 0.987 | S. cerevisiae deletion strains, locus YMR307W, strain GAS1, hits give low values 0.971 | S. cerevisiae deletion strains, locus YNL067W, strain RPL9B, hits give low values 0.967 | S. cerevisiae deletion strains, locus YNL153C, strain GIM3, hits give low values 0.964 | S. cerevisiae deletion strains, locus YNL233W, strain BNI4, hits give low values 0.998 | S. cerevisiae deletion strains, locus YNL250W, strain rad50, hits give low values 0.97 | S. cerevisiae deletion strains, locus YNL271C, strain bni1, hits give low values 0.978 | S. cerevisiae deletion strains, locus YNL298W, strain CLA4, hits give low values 0.986 | S. cerevisiae deletion strains, locus YNL307C, strain MCK1, hits give low values 0.999 | S. cerevisiae deletion strains, locus YNR052C, strain pop2, hits give low values 0.981 | S. cerevisiae deletion strains, locus YOL006C, strain TOP1, hits give low values 0.945 | S. cerevisiae deletion strains, locus YOL012C, strain htz1 0.48 | S. cerevisiae deletion strains, locus YOL147C, strain pex11, hits give low values 1.01 | S. cerevisiae deletion strains, locus YOR061W, strain CKA2, hits give low values 0.987 | S. cerevisiae deletion strains, locus YOR069W, strain VPS5, hits give low values 0.988 | S. cerevisiae deletion strains, locus YOR136W, strain idh2, hits give low values 1 | S. cerevisiae deletion strains, locus YOR144C, strain elg1, hits give low values 0.996 | S. cerevisiae deletion strains, locus YOR184W, strain ser1, hits give low values 1.05 | S. cerevisiae deletion strains, locus YOR316C, strain cot1, hits give low values 0.984 | S. cerevisiae deletion strains, locus YPR119W, strain clb2, hits give low values 0.995 | S. cerevisiae deletion strains, locus YPR141C, strain kar3, hits give low values 0.974 | S. cerevisiae deletion strains, locus YPR163C, strain tif3, hits give low values 0.999 | S. cerevisiae deletion strains, locus YPR167C, strain met16, hits give low values 0.999 | S. cerevisiae deletion strains, strain wtn01, hits give low values 1.01 | S. cerevisiae strains, strain wild type, hits give low values 0.998
